Screen size: about 39,000 compounds; about 500 (1.3%) were called active. The entries come from a sample that favours actives as a whole.
Each compound was assayed on S. aureus RN4220 (assay: growth inhibition call (relative growth <= 0.2)). Conditions: 50 µM.
In the case of `CN1C(=O)[C@@]23C[C@]4([C@@]56C[C@]78SS[C@](CO)(C(=O)N7[C@@H]5Nc5ccccc56)N(C)C8=O)c5ccccc5N[C@H]4N2C(=O)[C@@]1(CO)SS3`, the growth inhibition call is reported as “active”.
With `Cc1nc(-c2ccc(-c3ccc(C(=O)N4CCc5cc6c(cc54)C4(CCN(C)CC4)CO6)cc3)c(C)c2)no1` the growth inhibition call was “active”.
For `NC(=O)c1cc([N+](=O)[O-])cc([N+](=O)[O-])c1`, the growth inhibition call was “inactive”.
`COCCCNC(=O)C1[C@@H]2CC[C@H]1CNC2` (stereo partly specified) was tested, and the growth inhibition call was “inactive”.
For `CCCCC(=O)N1C[C@@H]2CCNC[C@@H]21`, the growth inhibition call was “inactive”.
With `c1nc(N2CCN3CCC[C@H]3C2)c2[nH]cnc2n1` the growth inhibition call was “inactive”.
For `CN(C)C(=O)CCC(=O)N1C[C@H]2C[C@@H]1CN2`, the growth inhibition call was “inactive”.
For `CCn1cnc2c(Nc3cccc(Cl)c3)nc(N[C@@H]3CCCC[C@@H]3N)nc21`, the growth inhibition call was “inactive”.
For `CC[C@@H](N)[C@@H](O)c1ccc(O)c(O)c1`, the growth inhibition call was “inactive”.
`C[C@@H](CN)CC(=O)O` was tested, and the growth inhibition call was “inactive”.
With `O=C1C=CC(=O)c2c(O)cccc21` the growth inhibition call was “inactive”.
`CO[C@H]1[C@@H](O)C[C@@H](O[C@H]2[C@@H](O)C[C@@H](O[C@H]3[C@@H](O)C[C@@H](O[C@H]4CC[C@@]5(C)[C@@H](CC[C@H]6[C@@H]5C[C@@H](O)[C@@]5(C)[C@H](C7=CC(=O)OC7)CC[C@@]65O)C4)O[C@@H]3C)O[C@@H]2C)O[C@@H]1C` was tested, and the growth inhibition call was “inactive”.
`CCCCCCCCCC(=O)O[C@@H]1[C@@H](C)[C@]2(O)[C@@H](C=C(CO)C[C@]3(O)C(=O)C(C)=C[C@@H]23)[C@@H]2C(C)(C)[C@@]12OC(=O)CCCCCCCCC` was tested, and the growth inhibition call was “inactive”.
For `CC(C)[C@@H](Br)C(=O)NC(N)=O`, the growth inhibition call was “inactive”.
For `CO[C@@H]1C=C[C@@H]2[C@H]1N2CCCO` (stereo partly specified), the growth inhibition call was “inactive”.
With `CCn1nc(-c2cccnc2)nc2c(=O)n(C)c(=O)nc1-2` the growth inhibition call was “active”.
For `CCCCCCCCCCCCCCCC[N+](C)(C)C.[Br-]`, the growth inhibition call was “inactive”.
`CC[C@@H](C)C(=O)O[C@H]1[C@H](O)[C@H]2[C@@H](CN3C[C@@H](C)CC[C@@H]3[C@@]2(C)O)[C@H]2C[C@]34O[C@]5(O)[C@@H](OC(=O)[C@@](C)(O)CC)CC[C@@]3(C)[C@@H]5[C@@H](OC(C)=O)[C@@H](OC(C)=O)[C@@H]4[C@@]21O` was tested, and the growth inhibition call was “inactive”.
In the case of `C[C@@]12NC(=O)CN1CCc1ccccc12`, the growth inhibition call is reported as “inactive”.
With `C=C[C@H]1[C@H](O[C@@H]2O[C@H](CO)[C@@H](O)[C@H](O)[C@H]2O)OC=C2C(=O)OCC[C@H]21` the growth inhibition call was “inactive”.
In the case of `Oc1cc(Cl)ccc1Oc1ccc(Cl)cc1Cl` [listing 2 of 2 here], the growth inhibition call is reported as “inactive”.
For `CN1CC2(CNC2)OCCS1(=O)=O`, the growth inhibition call was “inactive”.
For `C[N+]1(C)C2CC(OC(=O)C(CO)c3ccccc3)CC1C1OC12.[Br-]` (stereo unspecified), the growth inhibition call was “inactive”.
For `N#Cc1nn(-c2c(Cl)cc(C(F)(F)F)cc2Cl)c(N)c1S(=O)C(F)(F)F` (stereo unspecified), the growth inhibition call was “inactive”.
For `CC(=CCn1c[n+](C)c2c(N)ncnc21)CCC1(C)C(C)CCC2(C)C(C)=CCCC21.[Cl-]` (stereo unspecified), the growth inhibition call was “active”.
With `Oc1cc(Cl)ccc1Oc1ccc(Cl)cc1Cl` [listing 1 of 2 here] the growth inhibition call was “active”.
With `CC(C)(C)C(=O)C(Oc1ccc(Cl)cc1)n1cncn1` (stereo unspecified) the growth inhibition call was “inactive”.
In the case of `CC(=O)N[C@@H]1[C@H](O[C@@H]2O[C@H](C[C@@H](O)[C@H]3O[C@@H](n4ccc(=O)[nH]c4=O)[C@H](O)[C@@H]3O)[C@H](O)[C@H](O)[C@H]2NC(=O)/C=C/CCCCCCCCC(C)C)O[C@@H](CO)[C@H](O)[C@H]1O`, the growth inhibition call is reported as “active”.
For `C=C(C)[C@@H]1CCC(C)=C[C@H]1c1c(O)cc(CCCCC)cc1O`, the growth inhibition call was “active”.
With `COP(=S)(OC)Oc1cc(Cl)c(Cl)cc1Cl` the growth inhibition call was “active”.
For `CNC(C)C(O)c1ccccc1.Cl` (stereo unspecified), the growth inhibition call was “inactive”.
With `C=C(C)[C@@H]1CCC(C)=C[C@H]1c1c(OC)cc(C)cc1OC` the growth inhibition call was “inactive”.
`O=C(c1ccccc1)C12CN3CN(CN(C3)C1)C2` was tested, and the growth inhibition call was “inactive”.
`O=[N+]([O-])c1ccc(O)c([N+](=O)[O-])c1` was tested, and the growth inhibition call was “active”.
With `C[C@H]1CN([C@@H](C)CO)C(=O)CCCn2nncc2CO[C@@H]1CN(C)C(=O)Oc1ccc2ccccc2c1` the growth inhibition call was “inactive”.
For `CC(C)[N+](C)(CCC(C(N)=O)(c1ccccc1)c1ccccc1)C(C)C.[I-]`, the growth inhibition call was “inactive”.
For `CC=Cc1ccc2c(c1)OCO2`, the growth inhibition call was “inactive”.
For `CCCCOC(=O)c1ccccc1C(=O)OCCCC`, the growth inhibition call was “inactive”.
In the case of `C1CC2(CCN1)OCCO2`, the growth inhibition call is reported as “inactive”.
With `O.O.O.O=C([O-])C1[O][Sb]2[O]C(=O)C([O]2)C(C(=O)[O-])[O][Sb]2[O]C(=O)C1[O]2.[K+].[K+]` (stereo unspecified) the growth inhibition call was “inactive”.
For `CCC(C(=O)[O-])C1CCC(C)C(C(C)C(O)C(C)C(=O)C(CC)C2OC3(C=CC(O)C4(CCC(C)(C5CCC(O)(CC)C(C)O5)O4)O3)C(C)CC2C)O1.[Na+]` (stereo unspecified), the growth inhibition call was “active”.
For `CO[C@@H]1C[C@@H](C[C@H]2CC[C@H](C)[C@H]([C@@H](C)C(=O)O)O2)O[C@]2(O[C@](C)([C@H]3CC[C@@](C)([C@H]4O[C@@H]([C@H]5O[C@@](O)(CO)[C@H](C)C[C@@H]5C)C[C@@H]4C)O3)C[C@H]2C)[C@@H]1C`, the growth inhibition call was “active”.
`O[C@H]1[C@H](O)[C@@H](O)CN2CC[C@H](O)[C@H]12` was tested, and the growth inhibition call was “inactive”.
`O=c1cccc2n1C[C@@H]1C[C@H]2CN(CCO)C1` was tested, and the growth inhibition call was “inactive”.
`NC(=O)[C@H]1CNC(=O)C1` was tested, and the growth inhibition call was “inactive”.
`Oc1c(Cl)c(Cl)c(Cl)c(Cl)c1Cl` was tested, and the growth inhibition call was “active”.
`CCOP(=S)(OCC)Oc1nc(Cl)c(Cl)cc1Cl` was tested, and the growth inhibition call was “inactive”.
`C[CH2][Hg][S]c1ccccc1C(=O)[O-].[Na+]` was tested, and the growth inhibition call was “active”.
For `Cc1ccc(OC(=O)N(C)C[C@H]2OCc3ccccc3-c3c(n(C)c4ccccc34)C(=O)N([C@@H](C)CO)C[C@@H]2C)cc1`, the growth inhibition call was “inactive”.
For `CC(C)=CCCC1(C)C=Cc2c(O)c3c(c(CC=C(C)C)c2O1)OC12C(=CC4CC1C(C)(C)OC2(CC=C(C)C(=O)O)C4=O)C3=O` (stereo unspecified), the growth inhibition call was “inactive”.
In the case of `O=[As]O[As]=O` (stereo unspecified), the growth inhibition call is reported as “inactive”.
`CC(C)(CN)CNc1ccc([N+](=O)[O-])c2cccnc12` was tested, and the growth inhibition call was “inactive”.
`COc1cc2c3cc1Oc1c(OC)c(OC)cc4c1[C@@H](Cc1cccc(c1)Oc1ccc(c(O)c1)C[C@@H]3N(C)CC2)N(C)CC4` was tested, and the growth inhibition call was “inactive”.
In the case of `Clc1cc2c(cc1Cl)Oc1cc(Cl)c(Cl)cc1O2`, the growth inhibition call is reported as “inactive”.
In the case of `CN(C)[C@@H]1C(=O)[C@H](C(N)=O)C(=O)[C@@]2(O)C(=O)[C@@H]3C(=O)c4c(O)cccc4[C@@](C)(O)[C@H]3C[C@@H]12`, the growth inhibition call is reported as “active”.
In the case of `COP(=S)(OC)Oc1ccc(Sc2ccc(OP(=S)(OC)OC)cc2)cc1`, the growth inhibition call is reported as “inactive”.

Source: the antibiotic and cytotoxicity screens of Wong et al. (2023)
